BAZ2B block: blocks human BAZ2B | Q9UIF8 | AlphaScreen BAZ2B-H3K14Ac peptide displacement | Potency, µM (highest dose often 114 µM), for inactives: at the top dose activity change, negative = inhibition, most hits filed as inhibitors | 4.4% of 360,000 active; also: potency is read from the fitted curve at half-maximal effect; % is scaled to controls: 0 for no effect and ±100 for the full control effect; nearly all actives have a fitted effect of over 60% in size
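Compounds, titrated to a top concentration of 110 uM, were incubated 30 min at room temperature with preformed BAZ2B/acetyl-K14 H3 peptide complex (50 nM each). Proximity signal was measured by AlphaScreen after 20 min with beads.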
L3MBTL1 inh: blocks human L3MBTL1. Q9Y468. Potency, µM (doses to about 57.1 µM), without a hit: at the top dose activity, negative = inhibition, hits mostly inhibitors. AlphaScreen L3MBTL1–H3K9me1 peptide binding. 0.66% of 230,000 active; also: potency is read from the fitted curve at half-maximal effect; % is scaled to controls: 0 for no effect and ±100 for the full control effect; nearly all actives have a fitted effect of over 60% in size
Target sequence (Q9Y468 whole entry, looked up): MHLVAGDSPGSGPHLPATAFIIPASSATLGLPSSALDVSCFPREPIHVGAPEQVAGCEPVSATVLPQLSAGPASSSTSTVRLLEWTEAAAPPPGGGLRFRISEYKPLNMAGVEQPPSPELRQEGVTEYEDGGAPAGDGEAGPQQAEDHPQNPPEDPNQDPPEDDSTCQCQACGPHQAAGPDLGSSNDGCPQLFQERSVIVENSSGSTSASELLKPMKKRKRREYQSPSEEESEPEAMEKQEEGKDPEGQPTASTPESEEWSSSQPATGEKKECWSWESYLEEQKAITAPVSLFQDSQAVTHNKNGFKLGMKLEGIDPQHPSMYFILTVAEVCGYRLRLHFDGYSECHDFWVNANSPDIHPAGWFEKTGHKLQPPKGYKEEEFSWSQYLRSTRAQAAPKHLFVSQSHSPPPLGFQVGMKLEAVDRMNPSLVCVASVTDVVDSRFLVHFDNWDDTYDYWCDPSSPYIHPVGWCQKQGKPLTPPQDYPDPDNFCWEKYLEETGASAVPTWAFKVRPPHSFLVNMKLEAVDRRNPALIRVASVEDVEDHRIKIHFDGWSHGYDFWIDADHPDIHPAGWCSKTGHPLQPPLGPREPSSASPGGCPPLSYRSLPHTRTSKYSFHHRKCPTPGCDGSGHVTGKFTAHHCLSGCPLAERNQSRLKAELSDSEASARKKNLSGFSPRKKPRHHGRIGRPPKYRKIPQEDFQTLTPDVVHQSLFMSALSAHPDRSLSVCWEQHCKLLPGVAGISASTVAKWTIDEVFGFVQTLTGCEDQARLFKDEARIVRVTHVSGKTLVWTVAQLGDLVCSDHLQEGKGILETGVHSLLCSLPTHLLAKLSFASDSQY
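L3MBTL1 50 nM + b-AHA-H3(1-15)K9me1 75 nM, 30 min RT; compound added, 30 min RT; streptavidin donor/Ni-chelate acceptor beads 10 ug/mL each final, 30 min RT dark; AlphaScreen read.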
JMJD2A Tudor inh: blocks the human JMJD2A Tudor domain | O75164 | AlphaScreen JMJD2A-Tudor / H3K4me3 peptide binding | Potency, µM (doses to about 114 µM), for the others: at the highest dose activity change, negative = inhibition, most hits filed as inhibitors | 4.4% of 390,000 active | AID 504339; also: potency is read from the fitted curve at half-maximal effect; % is scaled to controls: 0 for no effect and ±100 for the full control effect; nearly all actives have a fitted effect of over 50% in size
PLK1 PBD inh: PLK1 (human) polo-box domain binding inhibition. Potency, µM, for inactives: max response, negative = inhibition, usual class: inhibitors. AID 720504. 2.8% of 360,000 active. P53350. Plk1 PBD binding of FITC phosphopeptide, fluorescence polarization; also: potency is read from the fitted curve at half-maximal effect; series mostly up to about 57 µM; % is scaled to controls: 0 for no effect and ±100 for the full control effect; nearly all actives have a fitted effect of over 65% in size
HP1b binding inh: inhibitors of HP1-beta chromodomain binding to methylated histone tails | 0.56% of 390,000 active | Potency, µM (titrated, usually from 114 µM), inactives show at the highest dose activity change, negative = inhibition, actives largely listed as inhibitors | P83916 | AID 540317 | AlphaScreen HP1-beta / biotin-H3K9me3 peptide binding; also: potency is read from the fitted curve at half-maximal effect; nearly all actives have a fitted effect of over 70% in size
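Compound inhibition of the preformed complex between 50 nM HP1-beta and 50 nM biotinylated H3K9me3 peptide was read by AlphaScreen. Buffer was PBS pH 7.4 with 0.01% Tween-20. Incubations ran 30 min at room temperature, with 10 ug/mL donor/acceptor beads.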
VDR inh: vitamin D3 receptor (human) inhibition; P11473; VDR-SRC2-3 peptide fluorescence polarization, 2 h; Potency, µM, without a hit: max response, negative = inhibition, most hits filed as inhibitors; 0.93% of 400,000 active; AID 504847; also: potency is read from the fitted curve at half-maximal effect; % is scaled to controls: 0 for no effect and ±100 for the full control effect
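Inhibition of the VDR/SRC2-3 peptide interaction is quantified by fluorescence polarization. Compounds (23 nl, pintool) incubate with the reagents for 2 hours at ambient room temperature.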
G9a confirm: inhibits human G9a histone lysine methyltransferase, hit confirmation | 89% of 370 active | G9a H3K9 monomethylation, AlphaScreen, 2 h | shares compounds with JMJD2A Tudor inh | Potency, µM, hits mostly inhibitors; also: potency is read from the fitted curve at half-maximal effect; nearly all actives have a fitted effect of over 65% in size
RGS4 inh: confirmation of human RGS4 inhibitors; 80% of 25 active; AID 602388; shares compounds with JMJD2A Tudor inh; Potency, µM, most hits filed as inhibitors; RGS4 GAP activity, Transcreener GDP fluorescence polarization
USP1-UAF1 confirm: blocks human USP1/UAF1 cleavage of Ub-Rhodamine | Potency, µM (highest dose often 114 µM), for the others: at the top dose activity change, negative = inhibition, hits mostly inhibitors | 50% of 50 active | shares compounds with VDR inh | Ub-Rhodamine cleavage, fluorescence kinetic read
VDR confirm: confirmation of human vitamin D receptor inhibitors. shares compounds with VDR inh. VDR-coactivator inhibition assay, qHTS confirmation. AID 602199. 89% of 840 active. Potency, µM, actives largely listed as inhibitors; also: potency is read from the fitted curve at half-maximal effect
VDR FP fluor: VDR (human) coactivator binding inhibition, fluorescein polarization; shares compounds with VDR inh; VDR-coactivator binding, fluorescein fluorescence polarization; Potency, µM (series often up to 57.1 µM), inactives show at the highest dose activity change, negative = inhibition, hits mostly inhibitors; 48% of 840 active; also: potency is read from the fitted curve at half-maximal effect
VDR bla: confirmation of human vitamin D receptor inhibitors in reporter cells; AID 602202; VDR beta-lactamase reporter cells, FRET ratio; cells co-treated with VDR agonist LG190178; Potency, µM (top dose mostly 46.1 µM), for inactives: at the top dose activity change, negative = inhibition, most hits filed as inhibitors; shares compounds with VDR inh; 23% of 840 active; also: potency is read from the fitted curve at half-maximal effect; % is scaled to controls: 0 for no effect and ±100 for the full control effect
VDR cytotox: cytotoxic in counter-screen for VDR inhibitors. Potency, µM (highest dose often 48.3 µM), without a hit: at the highest dose activity change, negative = cytotoxicity, most hits filed as cytotoxic. cytotoxicity counter-screen, cell viability, qHTS. 18% of 840 active. shares compounds with VDR inh;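 also: potency is read from the fitted curve at half-maximal effect; plate controls were DMSO for no effect and high-concentration cycloheximide for full effect; nearly all actives have a fitted effect of over 75% in size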
TbPYK inh: Trypanosoma brucei pyruvate kinase inhibition, cherry-pick confirmation. shares compounds with PLK1 PBD inh. recombinant TbPYK, Kinase-Glo ATP luminescence. Potency, µM (doses to about 76.9 µM), for the others: at the highest dose activity change, negative = inhibition, hits mostly inhibitors. 67% of 890 active. AID 720569; also: potency is read from the fitted curve at half-maximal effect; % is scaled to controls: 0 for no effect and ±100 for the full control effect; nearly all actives have a fitted effect of over 70% in size
TbPYK orthogonal: orthogonal confirmation of Trypanosoma brucei pyruvate kinase inhibitors. shares compounds with PLK1 PBD inh. recombinant TbPYK, ADP-Glo luminescence, 60 min. Potency, µM (highest dose often 76.9 µM), inactives show at the highest dose activity change, negative = inhibition, usual class: inhibitors. 62% of 890 active; also: potency is read from the fitted curve at half-maximal effect; % is scaled to controls: 0 for no effect and ±100 for the full control effect; nearly all actives have a fitted effect of over 75% in size
Numbers without * were called inactive; u = inconclusive; x = not tested or not shown; [ ] = remark or other dose. An excerpt weighted towards active compounds, which were near 6.9% of everything screened. Calls follow the shape of the dose curve; as a rule, active = well fitted curve in the direction sought with a large enough effect; inconclusive = small, poorly fitted or top-dose-only effect, or another doubt; inactive = no such curve, though single readings can be large; an effect the other way counts as inactive or inconclusive.

SMILES	BAZ2B block	L3MBTL1 inh	JMJD2A Tudor inh	PLK1 PBD inh	HP1b binding inh	VDR inh	VDR confirm	VDR FP fluor	VDR bla	VDR cytotox	others
CCOC(=O)/C(C#N)=C1/C(=O)N(Cc2ccccc2)c2ccccc21	25.1µM*	x	25.1µM*	3.77µM*	14.1µM*	28.2µM*	3.36*	u	19.8%	25.2%
COc1cc(C2Nn3c(nnc3-c3ccccc3OC)S2)ccc1O (stereo not drawn)	-11.5%	1.7%	2.24µM*	21.2µM*	u	1.5%	x	x	x	x	G9a confirm=0.252*;TbPYK inh=0.224µM*;TbPYK orthogonal=3.98µM*
O=C(CN1CCN(c2ccc(O)cc2)CC1)Nc1ccccc1C(=O)NCCc1ccccc1	-7.3%	-15.8%	u	3.5%	u	-2.7%	x	x	x	x	G9a confirm=1.26*;TbPYK inh=2.51µM*;TbPYK orthogonal=5.01µM*
Cc1sc(C(C2C(=O)CC(C)(C)CC2=O)C2C(=O)CC(C)(C)CC2=O)cc1[N+](=O)[O-]	56.2µM*	-21.6%	28.2µM*	4.74µM*	-8.5%	u	6.31*	3.98µM*	1.1%	2.0%
Cc1sc2c(c1C)C(=O)NC(c1ccccc1F)N2 (stereo not drawn)	-27.1%	3.2%	u	2.12µM*	u	31.6µM*	6.7*	u	9.4%	2.1%
Cc1c(N2C(=O)c3ccc(Br)cc3C2=O)c(=O)n(-c2ccccc2)n1C	-2.4%[57.1 µM]	0.0%	2.1%	0.3%	53.9%	u	x	x	x	x
COc1ccc2c(c1)Cc1sc(NC(=O)c3cccc(C)c3)nc1-2	u	x	u	x	3.2%	20µM*	7.08*	7.08µM*	u	u
COc1cccc(C(C)=NNc2ccc([N+](=O)[O-])cc2[N+](=O)[O-])c1OC	x	x	x	-0.9%	x	x	x	x	x	x
CCOC(=O)CC1(NC(=O)C2CCC(=O)N(CCc3ccc(OC)cc3)C2)CCCCC1 (stereo not drawn)	-25.9%	x	10.9%	1.1%	19.8%	7.7%	x	x	x	x
CCOC(=O)n1c(=O)n(Cc2ccccc2Cl)c2ccccc21	15.8%	5.1%	16.2%	-1.4%	59.6%	-2.4%	x	x	x	x
CC(C)CSc1nnc2c(n1)[nH]c1ccccc12	6.7%	x	-26.2%	-3.7%	26.0%	14.1%	x	x	x	x
CCc1ccc(NC(=O)NCC2CCN(c3ccc(OC)cc3)C2)cc1 (stereo not drawn)	-36.2%	x	-33.8%	-9.7%	3.6%	2.5%	x	x	x	x	G9a confirm=0.893*;TbPYK inh=u;TbPYK orthogonal=-29.0%
Cc1ccc(C)c(NC(=O)c2ccc(CN3CC(=O)N4CCCCC4C3=O)cc2)c1 (stereo not drawn)	0.6%	x	-6.3%	x	32.3%	17.2%	x	x	x	x
CC(=O)NCCNc1ncnc2ccc(-c3ccc(C(=O)N(C)C)cc3)cc12	x	x	x	x	x	4.7%	x	x	x	x
COc1ccc(C(=O)Nc2ccc(N3CCCC3)cc2)cc1OC	u	-15.5%	u	3.9%	-1.1%	9.8%	x	x	x	x	G9a confirm=2.51*;TbPYK inh=u;TbPYK orthogonal=-24.7%
CCOC(=O)C1=C(C)NC(C)=C(C(=O)OC)C1c1cccc([N+](=O)[O-])c1 (stereo not drawn)	u	-5.2%	u	-4.4%	-2.5%	u	x	x	x	x
COc1cc(OC)c(N(C)C(=O)c2cn(C3CCCC3)c(=O)c3c2c2ccccc2n3C)cc1Cl	u	x	u	x	-0.5%	6.5%	x	x	x	x
O=C(/C=C/c1ccc(O)c(O)c1)c1ccc(S(=O)(=O)N2CCCCCC2)cc1	35.5µM*	u	u	-7.7%	39.8µM*	79.4µM*	23.8*	25.1µM*	22.3%	-6.0%
O=c1nc(/C=C/c2cc([N+](=O)[O-])ccc2Cl)cc(C(F)(F)F)[nH]1	u	x	-29.2%	-27.0%	16.9%	u	3.16*	3.16µM*	u	-5.9%
CCC(=O)OCCNc1cc(Sc2nc3ccccc3s2)c2nonc2c1[N+](=O)[O-]	-32.5%	x	-34.0%	1.89µM*	u	8.91µM*	6.7*	3.16µM*	16.4µM*	u
O=C(O)COc1cccc(-c2ocnc2-c2nc(-c3ccccc3)c(-c3ccccc3)o2)c1	x	x	x	x	x	u	x	x	x	x	USP1-UAF1 confirm=59.1µM*
Cc1ccc(Cl)cc1N1CCN(C(=O)C2CCCN(Cc3nc(-c4cccc(Cl)c4)oc3C)C2)CC1 (stereo not drawn)	u	x	u	x	3.2%	-21.0%	x	x	x	x
O=C(Nc1nnc(-c2ccccc2)s1)C1CCCN(C(=O)c2ccoc2)C1 (stereo not drawn)	x	x	-32.6%	x	u	44.7µM*	15.8*	8.91µM*	u	-3.1%	RGS4 inh=23.8*
CC(C)CCC[C@@H](C)[C@@H]1CC[C@H]2C3=CC=C4CC(O)CC[C@]4(C)[C@H]3CC[C@@]21C (stereo partly drawn)	x	x	x	x	x	28.2µM*	u	-3.3%	u	u
Cn1c(SCC(=O)NC2CCCCC2)nnc1-c1cccc(N)c1	7.3%	-13.2%	-5.7%	-16.4%	29.1%	-1.8%	x	x	x	x	G9a confirm=2.83*;TbPYK inh=u;TbPYK orthogonal=u
CC(C(=O)NCCCc1ccccc1)c1ccc([N+](=O)[O-])cc1 (stereo not drawn)	-19.5%	32.6%	-9.1%	-20.5%	11.4%	-0.3%	x	x	x	x

High-throughput results: PubChem BioAssay, National Center for Advancing Translational Sciences (NCATS)
